Measured values taken from PubChem BioAssay.
The source made the active and inactive calls.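 How the source made its calls, unless noted: active means fluorescence slope after compound addition differing from the mean of all screened samples at 99.7% confidence, in either direction; inactive means the rest.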

How the values were obtained:
[1] = inhibitors of TNFa-induced NFkB p65 translocation, primary screen, imaging, HUVEC, MLSMR starter and 10KST1 sets (AID 438;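 active means inhibition above 20% together with a positive visual image hit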;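 further: compound added about 3h40 before a 20 min TNFalpha stimulation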;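 on inhibition: signal is the nuclear over cytoplasmic p65 intensity ratio per well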); details: HUVEC TNFa-induced p65 nuclear translocation; cell count: measured here: nuclei count (cytotoxicity indicator), at 2.08 µM; inhibition: at 2 µM, stronger effect = higher value, 0% TNFa-plus-vehicle, 100% no-TNFa wells
[2] = reduction of polyQ htt aggregates in cells – imaging, exon1htt(103Q)mCFP cells, high-content imaging, primary screen (AID 483;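 active means visual image review flags a hit and inhibition of aggregation exceeds 20%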;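 further: compound exposure lasted 3 days before fixation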;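 on nuclei count: percent of the per-plate median nuclei count of sample wells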); details: exon1htt(103Q)mCFP cell line, aggregate imaging, at 2 µM; inhibition of aggregation: stronger effect = higher value; nuclei count: measured here: cell count, toxicity
[3] = endothelial E-selectin expression blockers – imaging, HUVEC, immunofluorescence, MLSMR starter and 10KST1 sets, primary screen (AID 487;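 active means visually confirmed hit in the image check and inhibition above 20%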;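 on inhibition: signal is fraction of cell area covered by stained E-selectin grains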;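 on nuclei count: 100% = median nuclei count of all wells on the same plate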); details: HUVEC TNFalpha-induced E-selectin immunofluorescence imaging, at 2 µM; inhibition: stronger effect = higher value; nuclei count: measured here: cell number, toxicity
[4] = target: Voltage-gated potassium channel subunit beta-2 (Rattus norvegicus) (UniProt P62483); test: inhibitors of rat Kvbeta2 reductase activity – biochemical, NADPH fluorescence, primary screen (AID 622;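 active means fluorescence slope higher than the sample average by over 3 SD, cut at about -0.22 in these data, passing the limit was not always enough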;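 further: slope of raw intensity against log time taken from 70 to 1610 s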); details: recombinant KvBeta, 4-cyanobenzaldehyde reduction, at 10 µM, stronger effect = higher value
[5] = target: Voltage-gated potassium channel subunit beta-2 (Rattus norvegicus) (UniProt P62483); test: enhancers of rat Kvbeta2 NADPH turnover – biochemical, NADPH fluorescence, primary screen (AID 623;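 active means NADPH fluorescence slope more negative than the mean of all samples by about 3 SD, 99.7% confidence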;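 further: fluorescence intensity change per second fitted from 20 to 320 s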); details: Recombinant KvBeta, NADPH fluorescence decrease slope, 10 min; at 10 µM; stronger effect = lower value
[6] = target: Alpha-2C adrenergic receptor (Homo sapiens) (UniProt P18825); test: compounds altering alpha2C-coupled GIRK flux – cell-based, HEK293 alpha2C/GIRK1/2, thallium flux, primary screen (AID 624); details: thallium flux BTC fluorescence, at 10 µM, actives lie on both sides;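 further: slope of fluorescence ratio to pre-addition baseline per second over 15 to 24 s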
[7] = blockers of RIG-like receptor reporter activation – cell-based, Sendai virus stimulus, luciferase, 10K MLSCN set, TLR/RLR signaling modifier project, primary screen (AID 602276;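 active means inhibition at or above 50% at 10 µM; inactive means inhibition below 50%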;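 further: firefly luciferase from ISG56 promoter only with Renilla not read in this screen; 0% = Sendai virus plus DMSO and 100% = medium plus DMSO without virus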); details: HEK293 RL24 IRF3 luciferase reporter, at 10 µM, stronger effect = higher value
[8] = TLR3 IRF3 reporter activation blockers – cell-based, poly I:C stimulus, luciferase, 10K MLSCN set, primary screen (AID 602277;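 active means inhibition of the reporter signal at or above 50%; inactive means inhibition below 50%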); details: HEK293-TLR3 RL24 IRF3 luciferase reporter, at 10 µM, stronger effect = higher value

Chain of Voltage-gated potassium channel subunit beta-2 (Rattus norvegicus) (P62483 whole entry, looked up): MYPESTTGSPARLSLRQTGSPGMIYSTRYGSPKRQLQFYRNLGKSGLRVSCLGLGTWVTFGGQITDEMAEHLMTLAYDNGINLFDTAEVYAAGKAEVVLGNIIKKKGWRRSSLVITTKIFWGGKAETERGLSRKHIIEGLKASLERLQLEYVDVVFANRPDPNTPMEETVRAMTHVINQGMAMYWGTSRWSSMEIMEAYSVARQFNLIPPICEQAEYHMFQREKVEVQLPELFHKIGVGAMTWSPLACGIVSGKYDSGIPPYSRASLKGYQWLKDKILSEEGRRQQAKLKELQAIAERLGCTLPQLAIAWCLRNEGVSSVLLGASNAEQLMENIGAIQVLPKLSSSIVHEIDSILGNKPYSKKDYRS
Chain of Alpha-2C adrenergic receptor (Homo sapiens) (P18825 whole entry, looked up): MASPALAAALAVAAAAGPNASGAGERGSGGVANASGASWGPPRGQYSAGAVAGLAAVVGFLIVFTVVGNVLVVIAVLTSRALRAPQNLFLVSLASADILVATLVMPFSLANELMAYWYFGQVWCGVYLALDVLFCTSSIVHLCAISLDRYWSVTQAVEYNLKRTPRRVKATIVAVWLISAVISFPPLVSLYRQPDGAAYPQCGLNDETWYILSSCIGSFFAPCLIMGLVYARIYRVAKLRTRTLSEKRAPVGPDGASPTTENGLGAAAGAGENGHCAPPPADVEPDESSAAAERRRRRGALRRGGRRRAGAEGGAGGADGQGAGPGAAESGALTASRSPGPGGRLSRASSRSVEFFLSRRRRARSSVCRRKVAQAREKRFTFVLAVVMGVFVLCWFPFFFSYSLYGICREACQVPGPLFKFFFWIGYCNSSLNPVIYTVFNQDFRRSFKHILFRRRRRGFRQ

SMILES | cell count [1] | inhibition [1] | inhibition of aggregation [2] | nuclei count [2] [%] | inhibition [3] | nuclei count [3] [%] | fluorescence slope [4] | NADPH fluorescence slope [5] | slope [6] | inhibition [7] | inhibition [8]
Cc1c(NC2=NC3(CCCCC3)Cc3ccccc32)c(=O)n(-c2ccccc2)n1C | 716 | -5.3% (inactive) | 6.1% (inactive) | 101 | 59.1% (active) | 72.3 | -0.354 (inactive) | -6.6e-05 (inactive) | 0.00622 (inactive) | 13.1% (inactive) | 21.6% (inactive)
CCOC(=O)N(C)c1ccc(C(O)(C(F)(F)F)C(F)(F)F)cc1 | 601 | -8.6% (inactive) | -12.5% (inactive) | 105 | -58.6% (inactive) | 109 | -0.369 (inactive) | -6.4e-05 (inactive) | 0.0041 (inactive) | -1.35% (inactive) | 100% (active)
CCN(CC)S(=O)(=O)c1ccc2[nH]cc(C(=O)NCCC3=CCCCC3)c(=O)c2c1 | 344 | 8.4% (inactive) | -4.1% (inactive) | 71.6 | 96.3% (active) | 91 | -0.498 (inactive) | -4.6e-05 (inactive) | 0.00467 (inactive) | 12% (inactive) | 6.76% (inactive)
Cc1ccc(-n2c(-c3ccncc3)nnc2-c2cccs2)cc1 | 456 | -3.2% (inactive) | -22.5% (inactive) | 104 | -55.2% (inactive) | 119 | -0.384 (inactive) | -4.2e-05 (inactive) | 0.0046 (inactive) | 11.8% (inactive) | 12.5% (inactive)
CCOC(=O)C1CCCN(C/C(O)=C(\C#N)c2nc(-c3ccc(Cl)cc3)cs2)C1 (configuration not stated) | 479 | 1% (inactive) | -6.9% (inactive) | 112 | -39.9% (inactive) | 120 | -0.499 (inactive) | -3.4e-06 (inactive) | 0.00581 (inactive) | 14.3% (inactive) | 2.09% (inactive)
C=CCn1c(=O)c(C(=O)Nc2ccccc2C(=O)OCC)c(O)c2ccccc21 | 495 | -5.5% (inactive) | -15.6% (inactive) | 120 | -23.1% (inactive) | 122 | -0.422 (inactive) | -4.7e-05 (inactive) | 0.00716 (inactive) | 16.9% (inactive) | 14.7% (inactive)
CN(C)c1oc(-c2ccccc2Cl)nc1C#N | 302 | 4.3% (inactive) | -4.3% (inactive) | 90.7 | 6% (inactive) | 109 | -0.433 (inactive) | -0.000102 (inactive) | 0.00458 (inactive) | 6.71% (inactive) | -0.158% (inactive)
CC1=CC2=C(OC1N(C)C)c1cccc3cccc(c13)C2=O (configuration not stated) | 277 | 23.4% (active) | 3.4% (inactive) | 96.5 | 46.7% (inactive) | 100 | -0.493 (inactive) | 2e-06 (inactive) | 0.00351 (inactive) | 5.12% (inactive) | -3.5% (inactive)
CCOc1ccc(OCC)c(NC(=O)C2CCN(c3ncccn3)CC2)c1 | 588 | -14.2% (inactive) | 10.9% (inactive) | 103 | -43.7% (inactive) | 113 | -0.421 (inactive) | -5.1e-05 (inactive) | 0.0054 (inactive) | 8.17% (inactive) | 11.1% (inactive)
COc1ccc(NC(=O)C(C)NS(=O)(=O)c2ccc(NC(C)=O)cc2)cc1Cl (configuration not stated) | 788 | 2.8% (inactive) | -14.8% (inactive) | 105 | 6.9% (inactive) | 113 | -0.34 (inactive) | 2.4e-05 (inactive) | 0.00739 (inactive) | 12.1% (inactive) | 7.34% (inactive)
Cn1c(=O)c(=O)n(C)c2cc(S(=O)(=O)Nc3ccc4c(c3)OCCO4)ccc21 | 354 | -1.2% (inactive) | -18.4% (inactive) | 106 | -21.4% (inactive) | 108 | -0.421 (inactive) | -5.4e-05 (inactive) | 0.00519 (inactive) | 45.1% (inactive) | 35.8% (inactive)
CC(=O)C1=C(C)NC(SCSc2ccccc2)=C(C#N)C1c1cccnc1 (configuration not stated) | 472 | -0.5% (inactive) | -6.8% (inactive) | 87.9 | -33% (inactive) | 121 | -0.475 (inactive) | -3e-05 (inactive) | 0.00661 (inactive) | 1.86% (inactive) | 0.63% (inactive)
Cc1ccnc2c(N3C(=O)C4C5C=CC(C5)C4(C)C3=O)cccc12 (configuration not stated) | 630 | -6.5% (inactive) | -2.2% (inactive) | 94.9 | -13.1% (inactive) | 111 | -0.556 (inactive) | -1.1e-05 (inactive) | 0.00676 (inactive) | 5.21% (inactive) | 28.5% (inactive)
Cc1ccc(C(c2nnnn2CCC(C)C)N2CCN(C)CC2)cc1 (configuration not stated) | 417 | 1% (inactive) | 8.9% (inactive) | 73.1 | -73.9% (inactive) | 108 | -0.598 (inactive) | -4.8e-05 (inactive) | 0.00252 (inactive) | 13.9% (inactive) | -3.3% (inactive)
COc1ccc(S(=O)(=O)N2CCCC(C(=O)N3CCCCCC3)C2)cc1 (configuration not stated) | 404 | -5.2% (inactive) | -0.4% (inactive) | 106 | -8.6% (inactive) | 105 | -0.403 (inactive) | -5e-05 (inactive) | 0.00316 (inactive) | 12% (inactive) | 10.4% (inactive)
CCCCSc1nnc([C@H](C)NC(=O)OC(C)(C)C)o1 | 345 | 0.2% (inactive) | -2.7% (inactive) | 104 | -34.4% (inactive) | 112 | -0.266 (inactive) | -2.9e-05 (inactive) | 0.00436 (inactive) | 11.6% (inactive) | 14.8% (inactive)
COc1ccc(CCNS(=O)(=O)c2ccc3oc(C(=O)O)c(C)c3c2)cc1OC | 612 | -11.4% (inactive) | 3.9% (inactive) | 107 | -32% (inactive) | 114 | -0.444 (inactive) | 6.2e-05 (inactive) | 0.00543 (inactive) | 12.5% (inactive) | 21.9% (inactive)
CCC1CCCCN1C(=O)C1CC(c2cc(Cl)c(OC)cc2OC)=NO1 (configuration not stated) | 411 | 6.8% (inactive) | 1.6% (inactive) | 108 | -8.7% (inactive) | 168 | -0.504 (inactive) | 2e-05 (inactive) | 0.00725 (inactive) | -1.49% (inactive) | -30.3% (inactive)
COC(=O)Cn1c(=O)c2c(nc3n2CC(C)CN3c2ccc(C)c(C)c2)n(C)c1=O (configuration not stated) | 561 | -11% (inactive) | -7.5% (inactive) | 110 | -19.2% (inactive) | 118 | -0.535 (inactive) | -4.3e-05 (inactive) | 0.00607 (inactive) | 13.3% (inactive) | 36% (inactive)
CC1(C)CC(=O)C2=C(C1)NC(=O)CC2c1ccc(N(CCC#N)CCC#N)cc1 (configuration not stated) | 432 | 5.9% (inactive) | -2.1% (inactive) | 109 | 21.1% (inactive) | 116 | -0.376 (inactive) | 6.8e-05 (inactive) | 0.00771 (inactive) | 1.16% (inactive) | 17.9% (inactive)
N#CC1=C(N)S[C@H](C(=O)C23CC4CC(CC(C4)C2)C3)[C@H]1c1ccncc1 | 297 | 2.4% (inactive) | -16.4% (inactive) | 105 | -10.8% (inactive) | 111 | -0.482 (inactive) | -1.6e-05 (inactive) | 0.0041 (inactive) | 11.9% (inactive) | 23.4% (inactive)
COc1cc(C)c(-c2cc(C(=O)O)c(C)o2)cc1C(C)C | 451 | -7.7% (inactive) | -1.5% (inactive) | 95.9 | -99% (inactive) | 130 | -0.416 (inactive) | 6.3e-06 (inactive) | 0.00528 (inactive) | 12.3% (inactive) | 17.2% (inactive)
C=CCn1c(SCC(=O)NCC2CCCO2)nc2scc(-c3ccco3)c2c1=O (configuration not stated) | 557 | -10.3% (inactive) | -29.4% (inactive) | 98.5 | 28.1% (inactive) | 98.7 | -0.459 (inactive) | -0.000271 (active) | 0.00487 (inactive) | 11.9% (inactive) | 13.5% (inactive)
Cc1ccc(-c2noc(C3CCCN(C(=O)c4ccccc4)C3)n2)o1 (configuration not stated) | 490 | 5.2% (inactive) | -19.1% (inactive) | 112 | -102% (inactive) | 125 | -0.372 (inactive) | -1.7e-05 (inactive) | 0.00371 (inactive) | -20% (inactive) | -111% (inactive)
CCN(CC)C(=O)C1CCCc2c1[nH]c1ccc(Cl)cc21 (configuration not stated) | 674 | -18.9% (inactive) | -0.9% (inactive) | 109 | -47.8% (inactive) | 104 | -0.539 (inactive) | -3.5e-05 (inactive) | 0.00741 (inactive) | -47.5% (inactive) | -12.1% (inactive)
O=C1C2CC=C(Cl)CC2C(=O)N1c1ncn[nH]1 (configuration not stated) | 329 | 5.5% (inactive) | 7.6% (inactive) | 98.3 | -62.1% (inactive) | 113 | -0.483 (inactive) | -5.8e-05 (inactive) | 0.00499 (inactive) | 12.6% (inactive) | 14% (inactive)
CC1CCCCN1S(=O)(=O)c1ccc(NC(=O)c2cccs2)cc1 (configuration not stated) | 678 | -14.6% (inactive) | 25.4% (inactive) | 86.3 | -25.1% (inactive) | 104 | -0.431 (inactive) | 9.2e-06 (inactive) | 0.00361 (inactive) | -0.562% (inactive) | 5.71% (inactive)
